# Measurements published in the supplement of paper PMC9135407.
# Where a name gives a salt, the structure may show the parent alone.
# Test system: primary human hepatic stellate cells (donor 1)
# Assay: COL1A1 mRNA fold change vs DMSO (normalised to PSMB2); higher = more COL1A1 expression, active = hit call of the paper
# Details: 48 h
# Experimental: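 Secondary qRT-PCR screen in primary human HSCs (donor 1), 384-well plates, with compounds dispensed in quadruplicate and incubated for 48 h. Cells-to-CT lysates were used for multiplexed TaqMan qPCR of ACTA2 or COL1A1 with PSMB2 as reference. Fold changes versus DMSO come from a linear model (Ct_gene ~ Ct_PSMB2 + plate + chemical). A hit is defined as COL1A1 and ACTA2 FC <0.5 (FDR <0.05) with PSMB2 between 0.2 and 2.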
row,SMILES,COL1A1 mRNA fold change
1,CC1=C(CC/C(C)=C/CCC2=CC[C@H](C3=CC(=O)O[C@H]3O)O[C@H]2O)C(C)(C)CCC1 [Manoalide] (40 µM),0.236 (active)
2,CCN1CCN(C(=O)Cc2ccc(Nc3ncc(F)c(Nc4ccc(C(=O)Nc5ccccc5Cl)cc4)n3)cc2)CC1 [Aurora A Inhibitor I] (33.3333 µM),0.0414 (inactive)
3,CCN(CC)CCO[C@H]1CC[C@@]2(C)C(=CC[C@@H]3[C@@H]2CC[C@]2(C)C(=O)CC[C@@H]32)C1 (33.3333 µM),0.921 (inactive)
4,O=C1/C(=C/c2ccccc2)C[C@@]2(O)[C@H]3Cc4ccc(O)c5c4[C@@]2(CCN3CC2CC2)[C@H]1O5 [BNTX maleate] (33.3333 µM),0.233 (inactive)
5,CN1[C@@H]2CC[C@H]1C[C@@H](OC(c1ccc(F)cc1)c1ccc(F)cc1)C2 [3 α-Bis-(4-fluorophenyl) methoxytropane hydrochloride] (33.3333 µM),1.54 (inactive)
6,CC1=C(O)C(=O)C=C2C1=CC=C1[C@@]2(C)CC[C@@]2(C)[C@@H]3C[C@](C)(C(=O)O)CC[C@]3(C)CC[C@]12C [Celastrol] (3.33333 µM),1.09 (inactive)
7,CCCCCCCCCCCCCC(=O)O[C@@H]1[C@@H](C)[C@@]2(O)[C@@H](C=C(CO)C[C@]3(O)C(=O)C(C)=C[C@@H]23)[C@@H]2C(C)(C)[C@]12OC(C)=O [Phorbol 12-myristate 13-acetate] (27.0333 µM),0.71 (inactive)
8,C[C@H](N)Cn1ccc2cc(F)c(Cl)cc21 [Ro 60-0175 fumarate] (33.3333 µM),2.21 (inactive)
9,CC1=NCCc2c1[nH]c1cc(O)ccc21 [Harmalol hydrochloride dihydrate] (24.4333 µM),1.24 (inactive)
10,CO[C@H]1CC[C@@H](O[C@H]2C[C@H]([C@]3(C)CC[C@]4(C[C@H](O)[C@@H](C)[C@@H]([C@@H](C)/C=C(\C)C(=O)[C@H](C)C[C@H](C)C(=O)O)O4)O3)O[C@]3(O[C@@H]([C@H]4O[C@@](O)(CO)[C@H](C)C[C@@H]4C)C[C@@H]3C)[C@@H]2C)O[C@@H]1C [Nanchangmycin] (11.1 µM),0.223 (active)
11,CC[C@H]1CN2CCc3cc(OC)c(OC)cc3[C@@H]2C[C@@H]1C[C@H]1NCCc2cc(OC)c(OC)cc21 [Emetine] (12.0333 µM),0.216 (active)
12,COc1ccc2[nH]cc(C3=CCNCC3)c2c1 (33.3333 µM),2.45 (inactive)
13,COc1ccc2c(c[n+](C)c3c4cc5c(cc4ccc23)OCO5)c1OC (6.66667 µM),0.204 (inactive)
14,O=C1C2CCN(CC2)C1(CO)CO (90 µM),1.07 (inactive)
15,CN[C@@H]1C[C@H]2O[C@@](C)([C@@H]1OC)n1c3ccccc3c3c4c(c5c6ccccc6n2c5c31)C(=O)NC4 [staurosporine] (35.6667 µM),0.11 (inactive)
16,C[C@@H]1O[C@@H](O[C@H]2C[C@@H](O)[C@]3(CO)[C@H]4[C@H](O)C[C@]5(C)[C@@H](C6=CC(=O)OC6)CC[C@]5(O)[C@@H]4CC[C@]3(O)C2)[C@H](O)[C@H](O)[C@H]1O [Ouabain] (33.3333 µM),0.0962 (active)
17,"CN(C(=O)Cc1ccc(Cl)c(Cl)c1)[C@H](CN1CCCC1)c1ccccc1 [ICI-199,441 hydrochloride] (33.3333 µM)",0.743 (inactive)
18,O=c1[nH]c2ccccc2n1C1CCN(CCCC(c2ccc(F)cc2)c2ccc(F)cc2)CC1 [Pimozide] (33.3333 µM),0.027 (inactive)
19,CC(C(=O)OC1CC2CCC(C1)N2C)c1ccc(Br)cc1 (configuration not stated) [PG-9 maleate] (33.3333 µM),0.598 (inactive)
20,C[C@]12CC[C@H](O)C[C@H]1CC[C@@H]1[C@@H]2CC[C@]2(C)[C@@H](C3=CC(=O)OC3)CC[C@]12O [Digitoxigenin] (33.3333 µM),0.099 (active)
21,O=[N+]([O-])/C=C/c1ccc2c(c1)OCO2 (3.7 µM),0.638 (inactive)
22,Fc1cc(F)c2c(c1)[C@H]1C=CC[C@H]1C(c1cccnc1)N2 (some centres not stated) [Golgicide A] (33.3333 µM),0.111 (active)
